The record followed here is PubChem BioAssay (NCI).

Molecules are shown by their SMILES. This is part of a sample that, as a whole, favours compounds with a hit. Of some 79,000 tested, about 15% had one in any assay. Values without a mark were called inactive. The source made the active and inactive calls. Rule as the data show it: active = growth inhibition above about 70%; inactive = the rest.

Assay [1] can be described thus: NCI Yeast Anticancer Drug Screen. Data for the rad50 strain (AID 155).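 Also: 0% = growth of vehicle-only cultures of the same strain.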 The note with it: S. cerevisiae rad50 strain growth inhibition; at 50.0 µM; hits give high values. The essentials:
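Inhibition values express reduced yeast growth in compound-treated cultures relative to vehicle-treated controls.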

Assay [2] is described as follows: NCI Yeast Anticancer Drug Screen. Data for the mec2-1 strain (AID 157). The following applies: S. cerevisiae mec2-1 strain, at 50.0 µM, hits give high values. In short, it runs like this:
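Test agents were screened against the mec2-1 yeast strain, with defined DNA repair or cell cycle alteration. Growth was scored as inhibition against vehicle-only controls.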

The nature of assay [3]: NCI Yeast Anticancer Drug Screen. Data for the sgs1 mgt1 strain (AID 161).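 Also: 0% = growth of cultures given vehicle only.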 The following applies: S. cerevisiae sgs1 mgt1 strain, at 50.0 µM, hits give high values. In short, it runs like this: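 Genetically altered yeast, compound exposure, growth inhibition relative to vehicle.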
Assay [4] is described as follows: NCI Yeast Anticancer Drug Screen. Data for the cln2 rad14 strain (AID 165).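 Also: 0% = growth equal to vehicle treated cultures.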 The following applies: S. cerevisiae cln2 rad14 strain, at 50.0 µM, hits give high values. The essentials:
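Growth of compound-exposed yeast (cln2 rad14 genotype) measured and expressed as inhibition relative to vehicle.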

A short description of assay [5]: NCI Yeast Anticancer Drug Screen. Data for the bub3 strain (AID 167). The following applies: S. cerevisiae bub3 mutant strain, at 50.0 µM, hits give high values. In short, it runs like this:
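Steps: expose the mutant yeast strain to compound; grow alongside vehicle-treated cultures; measure growth; express inhibition against the vehicle cultures.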

Assay [6] is described as follows: NCI Yeast Anticancer Drug Screen. Data for the mlh1 rad18 strain (AID 175). The following applies: S. cerevisiae mlh1 rad18 strain growth inhibition; at 50.0 µM; hits give high values. In short, it runs like this: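 In this whole-cell yeast screen, a strain with altered DNA damage repair is challenged with compound, and its growth is measured against matched vehicle-treated controls.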

In the case of `Cc1cccc(N2CCC(O)C2)c1` (stereo unspecified), the growth inhibition in assay [1] is -5.3%; in assay [2], 7.25%; in assay [3], -0.1%; in assay [4], 9.35%; in assay [5] it was -6.9%; in assay [6], -21.1%.

As for `O=C(CNc1c(Cl)cccc1Cl)NC1C=Cc2ccc(S(=O)(=O)Nc3c(Cl)cccc3Cl)cc2C1=O` (stereo unspecified), the growth inhibition in assay [1] was 36.2%; in assay [2], 12.9%; in assay [3] it was 49%; in assay [4] it was 5.35%; in assay [5], 19%; in assay [6], 22%.

For `O=C1c2ccccc2C(=O)N1CCSCCSCCN1C(=O)c2ccccc2C1=O`, the growth inhibition in assay [1] was -3.1%; in assay [2] it was -13.7%; in assay [3], 12.6%; in assay [4], 14.6%; in assay [5] it was -7.15%; in assay [6], 10.2%.

With `CNC1C(O)C(OC2C(N)CC(N)C(OC3OC(CN)C(O)C(O)C3O)C2O)OCC1(C)O` (stereo unspecified), the growth inhibition is 27.1% in assay [1]; -17.1% in assay [2]; -12.7% in assay [3]; 4.85% in assay [4]; 9.9% in assay [5]; 20.6% in assay [6].

For `CC1CCCCC[N+]1(C)CCO` (stereo unspecified), the growth inhibition in assay [1] is -8.5%; in assay [2], -7.15%; in assay [3] it was -6.25%; in assay [4], -30.7%; in assay [5], -7.85%; in assay [6] it was -4.8%.

In the case of `O=c1c2c([nH]c(=S)n1-c1ccccc1)NCCC2`, the growth inhibition is -13.8% in assay [1]; -1.25% in assay [2]; -11.6% in assay [3]; 3.3% in assay [4]; 9.55% in assay [5]; 0.4% in assay [6].

Turning to `Cc1c(OC(C)C(=O)O)ccc2c(-c3ccccc3)cc(=O)oc12` (stereo unspecified), the growth inhibition in assay [1] is 2.95%; in assay [2], 12.7%; in assay [3], 23.9%; in assay [4], 27.2%; in assay [5], 5.9%; in assay [6] it was 38.2%.

As to `COc1cc2c(c(OC)c1OC)-c1ccc(OC)c(=O)cc1C(NC(=O)c1ccc(N=[N+]=[N-])cc1)CC2` (stereo unspecified), the growth inhibition in assay [1] was 51.4%; in assay [2] it was 74.8% (active); in assay [3], 8.5%; in assay [4], -4.7%; in assay [5] it was -4.6%; in assay [6] it was 87.3% (active).

As for `CCOC(NC(=O)CC)(C(F)(F)F)C(F)(F)F`, the growth inhibition is 4.3% in assay [1]; -24.6% in assay [2]; -49.9% in assay [3]; -3.4% in assay [4]; 1.85% in assay [5]; -36.9% in assay [6].

On to `O=C(OCc1ccco1)c1ccc([N+](=O)[O-])cc1`, for which the growth inhibition in assay [1] was -5.15%; in assay [2], -7.3%; in assay [3], -3.75%; in assay [4] it was -32.6%; in assay [5], -13.5%; in assay [6], -12.8%.

`CCCCCC1(C=O)C(=O)NC(=O)N1C` (stereo unspecified): the growth inhibition in assay [1] is 2.25%; in assay [2] it was -5.45%; in assay [3], -1.45%; in assay [4], -0.45%; in assay [5], -0.05%; in assay [6] it was -8.2%.

On to `CC(=O)OC12c3ccccc3C(c3ccccc31)C1C(=O)N(c3ccccc3O)C(=O)C12` (stereo unspecified), for which the growth inhibition in assay [1] was -15.8%; in assay [2], -17.4%; in assay [3] it was -4.15%; in assay [4], 6.2%; in assay [5], -5.4%; in assay [6], 7.7%.

With `O=C1C2Cc3ccccc3CN2C(=O)N1CCN1CCCC1` (stereo unspecified), the growth inhibition in assay [1] was -19.1%; in assay [2], -33.7%; in assay [3], -12.1%; in assay [4] it was 4.3%; in assay [5] it was -22.6%; in assay [6], 8%.

Regarding `Cc1c(O)c2c(c(O)c1Cc1ccc(C#N)cc1)C(=O)c1ccccc1C2=O`, the growth inhibition in assay [1] was -4.5%; in assay [2], 31.4%; in assay [3], 17.9%; in assay [4], -4.25%; in assay [5], -1.95%; in assay [6], -0.9%.

Take `COc1ccc(C(C)c2cc3c(cc2OCCO)OCO3)cc1` (stereo unspecified): the growth inhibition in assay [1] is 8.35%; in assay [2] it was 6.7%; in assay [3], 44.3%; in assay [4], 18.1%; in assay [5], 41.8%; in assay [6] it was 45.7%.

As for `C=C(Cl)COc1ccc(OCC(=C)Cl)cc1`, the growth inhibition in assay [1] is 19.3%; in assay [2], -17.1%; in assay [3], 31.8%; in assay [4], 22.6%; in assay [5], 42%; in assay [6], 1.15%.

As for `CCCCN(CCCC)CC(O)C=O` (stereo unspecified), the growth inhibition in assay [1] was -7.95%; in assay [2], -3.95%; in assay [3], -0.5%; in assay [4] it was -4.85%; in assay [5], -8.4%; in assay [6] it was 2.95%.

`N/C(=N\C(=O)OCCOC(=O)/N=C(/N)c1ccccc1)c1ccccc1`: the growth inhibition in assay [1] was -3.5%; in assay [2], -8.5%; in assay [3] it was -6.05%; in assay [4] it was -20.5%; in assay [5] it was -3.1%; in assay [6], -27.1%.

Turning to `O=C(O)c1ccccc1N=N/C(=N\Nc1ccccc1C(=O)O)c1ccnc2ccccc12`, the growth inhibition was 37.5% in assay [1]; 10% in assay [2]; 29.3% in assay [3]; 11.2% in assay [4]; 2.8% in assay [5]; 26.9% in assay [6].

Turning to `O=[N+]([O-])c1cc(Br)c2ccccc2c1`, the growth inhibition in assay [1] was 6.7%; in assay [2], 4.9%; in assay [3] it was 6.45%; in assay [4], 2%; in assay [5] it was 18.2%; in assay [6], 15.1%.

Turning to `O=C(NO)c1ccc([N+](=O)[O-])cc1`, the growth inhibition in assay [1] was 58.2%; in assay [2], 31.1%; in assay [3], 46.3%; in assay [4], 7.05%; in assay [5] it was 17.8%; in assay [6], 22.2%.
